We go through nine compounds from PubChem BioAssay (NCATS).

Values without a mark were called inactive. Records with an inconclusive call do not appear. The source made the active and inactive calls. Unless noted, calls follow the shape of the dose curve; as a rule, active = well fitted curve in either direction with a large enough effect (not every such curve was filed as active); inconclusive = small, poorly fitted or top-dose-only effect, or another doubt; inactive = flat fitted curve, though single readings scatter.

The target of experiment [1] is Lysosomal acid glucosylceramidase (Homo sapiens) (UniProt P04062). In words: Glucocerebrosidase-p2 (AID 348; in the data active = potency below about 10 µM; also: potency is read from the fitted curve at half-maximal effect). Conditions: purified GBA, blue fluorogenic substrate, 40 min. An outline of the steps:
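Normal human glucocerebrosidase (0.2 nM) with blue fluorogenic substrate (80 uM final) in citrate/phosphate pH 5.9 with 10mM sodium taurocholate, 0.01% tween-20; 40 min RT, NaOH/glycine stop; fluorescence Ex 365/Em 440; AC50 from a titration from 0.6 nM upwards.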

Experiment [2] can be described thus: AP1 Signaling Pathway (AID 357).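 Also: ME-180 reporter cells stimulated with EGF at its EC50 level; % is scaled to controls: 0 for no effect and ±100 for the full control effect.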 As to conditions: ME-180 AP-1-bla reporter, EGF-induced, beta-lactamase ratio, 5 h; at 7.69 µM (top of the series) unless noted. The method, boiled down:
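Beta-lactamase reporter under AP-1 response element, ME-180 background. Stimulus: EC50 EGF. Compound exposure 5 h, 37 °C. Detection: CCF4, 2.5 h RT, 460/530 nm. Values: AC50 from titration.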

Experiment [3] addresses Cytochrome P450 1A2 (Homo sapiens) (UniProt P05177). In words: p450-cyp1a2 (AID 410; calls by dose curve; also: potency is read from the fitted curve at half-maximal effect). Conditions: recombinant CYP1A2, luciferin-ME demethylation, luminescence; series mostly up to 57 µM. An outline of the steps:
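O-Demethylation of luciferin 6' methyl ether by human CYP1A2 is monitored as luciferase luminescence. Substrate sits at Km (100uM); enzyme is 20nM. Values are scaled to 57 uM furafylline as maximal inhibition.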

Experiment [4] in a line: NFAT Signaling Pathway (AID 444).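 Also: carbachol stimulus at about its EC50 of 1 µM final; % is scaled to controls: 0 for no effect and ±100 for the full control effect.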 Conditions: Jurkat NFAT-bla M1, carbachol, beta-lactamase ratio, 5 h; at 7.69 µM (top of the series) unless noted. The method, boiled down:
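Jurkat cells with NFAT-driven β-lactamase reporter and co-expressed M1 receptor, stimulated with carbachol (final 1 uM, ~EC50), compound titration, 5 h at 37 °C. CCF4 loaded 1 h at RT; 460/530 nm ratio gave %activity and AC50.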

Experiment [5] in a line: Stat Signaling Pathway (AID 446).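 Also: ME-180 cervical cancer cells given 40 pM IL-6 alongside compound; SIE-controlled beta-lactamase reporter measured as 460/530 nm FRET emission ratio; % is scaled to controls: 0 for no effect and ±100 for the full control effect.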 As to conditions: ME-180 (cervical carcinoma) SIE beta-lactamase reporter, IL-6 stimulated, 5 h; at 7.69 µM (top of the series) unless noted. The method, boiled down: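 Overnight-plated ME-180 cells bearing a STAT Inducible Element beta-lactamase reporter; 5 h co-exposure to compound and 40 pM IL-6; values normalized to 300 pM IL-6 and 125 nM JAK inhibitor controls.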

Experiment [6] has as its target Glucocorticoid receptor (Homo sapiens) (UniProt P04150). Nature of the experiment: GR-EFC Redistribution (AID 451; calls by dose curve; also: potency is read from the fitted curve at half-maximal effect). Conditions: CHO-K1 GR-EFC translocation, beta-gal luminescence, 2 h. The method, boiled down: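 CHO-K1 cells expressing nuclear EA and GR-ED fragments of b-gal; compounds titrated up to 46 uM final, 2 h at 37 C. GR nuclear translocation read as complemented b-gal luminescence after 1 h RT detection.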

The target in experiment [7] is Mitogen-activated protein kinase 10 (Mus musculus) (UniProt Q61831). Nature of the experiment: JNK3 AlphaScreen Assay (AID 530).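 Also: kinase came from lysate of stimulated human HepG2 cells; signal reports phosphorylation of biotinylated GST-cJun 1-79 at Ser73 with 10 µM ATP; % is scaled to controls: 0 for no effect and ±100 for the full control effect.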 As to conditions: JNK3 lysate, c-Jun phosphorylation; series mostly up to 57.1 µM. The method, boiled down: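 Activity was read by AlphaScreen after JNK3-containing HepG2 lysate (cytokine pre-activated) phosphorylated biotinylated GST-cJun with 10 uM ATP at room temperature. Phospho-Ser73 cJun antibody with Protein-A acceptor beads provided detection.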
On the technique in general: In Alpha technology, singlet oxygen from a donor bead excites a nearby acceptor bead.

In experiment [8] the target is 3',5'-cyclic-AMP phosphodiesterase 4B (Homo sapiens) (UniProt Q07343). In words: qHTS Assay for Inhibitors of PDE-IV (AID 607; active = well fitted activation curve with a large enough effect in the main read-out, with a control signal flat, not every such curve was filed as active; also: % of control where 0% means no effect). As to conditions: HEK293 ACTOne CNG channel cells, membrane potential fluorescence; series mostly up to 22.9 µM. An outline of the steps: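 Live HEK293 cells with a modified cyclic nucleotide-gated (CNG) channel report intracellular cAMP via membrane-potential dye fluorescence (ex 535/em 590 nm). Endogenous PDE-IV was targeted. Compounds were tested at up to 22.9 uM final; RO 20-1724 100 uM served as control.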
3',5'-cyclic-AMP phosphodiesterase 4B (Homo sapiens), sequence (Q07343 whole entry, looked up): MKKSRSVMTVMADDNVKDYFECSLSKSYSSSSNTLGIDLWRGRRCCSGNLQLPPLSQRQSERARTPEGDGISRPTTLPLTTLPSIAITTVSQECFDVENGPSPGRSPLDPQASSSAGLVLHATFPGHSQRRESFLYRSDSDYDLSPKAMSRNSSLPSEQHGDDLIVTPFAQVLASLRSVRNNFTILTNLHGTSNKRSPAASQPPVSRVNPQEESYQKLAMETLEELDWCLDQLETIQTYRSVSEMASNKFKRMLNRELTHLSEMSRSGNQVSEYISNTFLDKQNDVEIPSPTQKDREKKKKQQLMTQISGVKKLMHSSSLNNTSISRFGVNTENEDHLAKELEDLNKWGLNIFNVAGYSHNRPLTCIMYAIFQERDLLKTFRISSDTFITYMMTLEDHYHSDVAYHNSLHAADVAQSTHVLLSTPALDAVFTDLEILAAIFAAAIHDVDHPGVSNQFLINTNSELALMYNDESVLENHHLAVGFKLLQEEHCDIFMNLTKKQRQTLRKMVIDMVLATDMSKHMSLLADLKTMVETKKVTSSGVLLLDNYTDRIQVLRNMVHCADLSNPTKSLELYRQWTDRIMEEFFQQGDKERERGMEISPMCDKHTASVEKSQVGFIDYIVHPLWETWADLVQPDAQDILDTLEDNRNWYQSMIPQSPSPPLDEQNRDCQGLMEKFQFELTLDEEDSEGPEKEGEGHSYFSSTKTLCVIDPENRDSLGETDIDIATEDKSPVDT
(qHTS replaces the single test concentration by a dilution series.)

Experiment [9] is described as follows: Primary qHTS for small molecule stabilizers of the endoplasmic reticulum resident proteome: Secreted ER Calcium Modulated Protein (SERCaMP) assay (AID 1508630; active = well fitted curve in the direction sought with a large enough effect; an effect the other way counts as inactive or inconclusive; also: % is scaled to controls: 0 for no effect and ±100 for the full control effect). As to conditions: SH-SY5Y GLuc-SERCaMP (Gaussia luciferase released on ER calcium loss) secretion, thapsigargin, luminescence; series mostly up to 38.4 µM. An outline of the steps: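 The SH-SY5Y reporter protocol was run at 3 concentrations up to 38.3 uM (primary) or 11 concentrations (follow-up): 16 h compound, 100 nM thapsigargin for 4 h, then extracellular luciferase luminescence.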

The target in experiment [10] is Cytochrome P450 2C9 (Homo sapiens) (UniProt P11712). Nature of the experiment: qHTS Assay for Inhibitors and Substrates of Cytochrome P450 2C9 (AID 883; active = well fitted curve in the direction sought with a large enough effect; an effect the other way counts as inactive or inconclusive; also: % is scaled to controls: 0 for no effect and ±100 for the full control effect; nearly all actives have a fitted effect of over 60% in size). As to conditions: recombinant CYP2C9, luciferin-H luminescence, 60 min; series mostly up to 57.1 µM. An outline of the steps: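 Human CYP2C9 (10nM) with Luciferin-H at 100uM (its KM) in 25mM KPO4; compound preincubated 10 min at 37C, then NADPH regeneration for 60 min at 37C. Luciferin read by luminescence after detection reagent; normalized to 57uM sulphaphenazole as full inhibition.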
Cytochrome P450 2C9 (Homo sapiens), sequence (P11712 whole entry, looked up): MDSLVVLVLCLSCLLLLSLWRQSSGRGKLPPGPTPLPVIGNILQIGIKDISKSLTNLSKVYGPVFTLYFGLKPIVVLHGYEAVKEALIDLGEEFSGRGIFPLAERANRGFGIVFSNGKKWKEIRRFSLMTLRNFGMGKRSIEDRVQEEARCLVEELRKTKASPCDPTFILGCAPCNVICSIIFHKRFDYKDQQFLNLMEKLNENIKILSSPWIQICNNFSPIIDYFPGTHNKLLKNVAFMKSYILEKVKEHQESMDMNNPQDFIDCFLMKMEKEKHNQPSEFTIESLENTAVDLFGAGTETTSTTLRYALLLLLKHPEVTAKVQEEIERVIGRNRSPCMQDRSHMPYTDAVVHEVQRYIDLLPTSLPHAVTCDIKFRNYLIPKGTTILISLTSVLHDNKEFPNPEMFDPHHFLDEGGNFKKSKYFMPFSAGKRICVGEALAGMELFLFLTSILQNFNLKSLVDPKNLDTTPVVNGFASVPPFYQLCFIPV

Experiment [11] has as its target Cytochrome P450 2D6 (Homo sapiens) (UniProt P10635). In words: qHTS Assay for Inhibitors and Substrates of Cytochrome P450 2D6 (AID 891; active = well fitted curve in the direction sought with a large enough effect; an effect the other way counts as inactive or inconclusive;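 also: luciferin methyl ether substrate demethylated by CYP2D6 with NADPH regeneration; % is scaled to controls: 0 for no effect and ±100 for the full control effect; nearly all actives have a fitted effect of over 60% in size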). Conditions: recombinant CYP2D6, luciferin-ME EGE luminescence; series mostly up to 57.1 µM. An outline of the steps:
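Luminescent read-out of luciferin formed by 5 nM human CYP2D6 demethylating 30 uM Luciferin-ME EGE (Km level) over 60 min at room temperature after NADPH regeneration addition. Data normalized to full inhibition by 1.43 uM quinidine.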

Experiment [12] deals with Cytochrome P450 2C19 (Homo sapiens) (UniProt P33261). Nature of the experiment: qHTS Assay for Inhibitors and Substrates of Cytochrome P450 2C19 (AID 899; active = well fitted curve in the direction sought with a large enough effect; an effect the other way counts as inactive or inconclusive; also: % is scaled to controls: 0 for no effect and ±100 for the full control effect; nearly all actives have a fitted effect of over 60% in size). Conditions: recombinant CYP2C19, luciferin-H EGE luminescence; series mostly up to 57.1 µM. An outline of the steps: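 5 nM human CYP2C19 with 10uM Luciferin-H EGE (at KM) in 50mM KPO4, compound preincubated 10 min at 37C, then NADPH regeneration for 60 min at 37C. Luciferin read by luminescence after detection reagent; normalized to 57uM ketoconazole as full inhibition.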
Cytochrome P450 2C19 (Homo sapiens), sequence (P33261 whole entry, looked up): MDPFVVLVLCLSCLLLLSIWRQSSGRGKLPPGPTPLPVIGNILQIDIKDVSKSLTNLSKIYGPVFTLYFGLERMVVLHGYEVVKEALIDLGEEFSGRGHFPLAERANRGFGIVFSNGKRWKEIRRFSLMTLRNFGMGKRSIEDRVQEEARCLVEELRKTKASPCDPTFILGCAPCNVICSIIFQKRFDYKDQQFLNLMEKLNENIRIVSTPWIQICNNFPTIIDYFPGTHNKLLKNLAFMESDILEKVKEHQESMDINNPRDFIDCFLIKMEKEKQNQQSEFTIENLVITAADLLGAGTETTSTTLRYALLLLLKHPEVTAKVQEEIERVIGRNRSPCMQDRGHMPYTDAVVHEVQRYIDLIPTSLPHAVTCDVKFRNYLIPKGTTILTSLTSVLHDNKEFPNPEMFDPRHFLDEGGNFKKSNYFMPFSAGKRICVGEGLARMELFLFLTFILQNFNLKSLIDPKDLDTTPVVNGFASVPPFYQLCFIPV

For experiment [13], the target named is Cytochrome P450 3A4 (Homo sapiens) (UniProt P08684). Nature of the experiment: qHTS Assay for Inhibitors and Substrates of Cytochrome P450 3A4 (AID 884; active = well fitted curve in the direction sought with a large enough effect; an effect the other way counts as inactive or inconclusive; also: % is scaled to controls: 0 for no effect and ±100 for the full control effect; nearly all actives have a fitted effect of over 50% in size). As to conditions: recombinant CYP3A4, Luciferin-PPXE luminescence; series mostly up to 57.1 µM. An outline of the steps: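 Luminescent readout of luciferin produced by CYP3A4 (20 nM) dealkylation of Luciferin-PPXE, 25 uM (its KM). NADPH-driven reaction ran 60 min at RT after 10 min compound preincubation; data scaled to 57 uM ketoconazole as 100% inhibition.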
Cytochrome P450 3A4 (Homo sapiens), sequence (P08684 whole entry, looked up): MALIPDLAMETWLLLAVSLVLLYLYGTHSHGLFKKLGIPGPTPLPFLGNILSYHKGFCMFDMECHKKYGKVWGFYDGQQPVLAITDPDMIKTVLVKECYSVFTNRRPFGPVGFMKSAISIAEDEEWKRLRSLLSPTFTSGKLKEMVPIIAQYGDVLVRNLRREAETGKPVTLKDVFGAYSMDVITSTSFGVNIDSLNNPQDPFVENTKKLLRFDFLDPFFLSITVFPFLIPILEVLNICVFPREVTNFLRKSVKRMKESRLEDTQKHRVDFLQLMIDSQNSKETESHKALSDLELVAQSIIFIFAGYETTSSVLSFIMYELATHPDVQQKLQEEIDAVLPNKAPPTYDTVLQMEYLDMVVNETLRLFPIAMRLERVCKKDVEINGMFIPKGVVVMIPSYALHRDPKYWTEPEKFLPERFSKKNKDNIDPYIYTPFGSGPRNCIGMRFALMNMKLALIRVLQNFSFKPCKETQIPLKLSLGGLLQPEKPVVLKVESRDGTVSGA

The nature of experiment [14]: Confirmation and Secondary Assay for Modulators of Hemoglobin Beta Chain Splicing at IVS2 654 locus (AID 910; active = well fitted curve in the direction sought with a large enough effect; an effect the other way counts as inactive or inconclusive;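 also: HeLa cells stably carrying EGFP split by mutant beta-globin IVS2-654 intron; % of control where 0% means no effect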). Conditions: HeLa EGFP-654 splicing reporter, GFP fluorescence, 48 h; series mostly up to 38.3 µM. The method, boiled down:
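HeLa cells stably expressing EGFP interrupted by β-globin IVS2-654 intron, seeded overnight in Opti-MEM/2% FCS, then treated 2 days at 37 °C. Restored splicing read as total peak GFP intensity per well by laser scanning cytometry (488 nm excitation, 500–520 nm emission); 500 nM antisense PNA as control.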

Experiment [15] addresses Ubiquitin carboxyl-terminal hydrolase 1 (Homo sapiens) (UniProt O94782). In words: Inhibitors of USP1/UAF1: Pilot qHTS (AID 504865; active = well fitted curve in the direction sought with a large enough effect; an effect the other way counts as inactive or inconclusive;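 also: rhodamine fluorescence freed from ubiquitin-rhodamine substrate followed over time; top concentration of the series differs between compounds; % is scaled to controls: 0 for no effect and ±100 for the full control effect; nearly all actives have a fitted effect of over 35% in size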). As to conditions: purified USP1/UAF1, Ub-rhodamine cleavage fluorescence; series mostly up to 54.9 µM. An outline of the steps: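 In 50mM HEPES pH 7.8 containing 0.5mM EDTA, 1mM TCEP, 0.1 mg/ml BSA and 0.01% Tween-20, 1nM USP1/UAF1 is exposed to compound for 15 min, then Ub-Rho (150nM final) is added and fluorescence is read over time.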

In experiment [16] the target is Glucocorticoid receptor (Homo sapiens) (UniProt P04150). Nature of the experiment: GR-GFP Redistribution (AID 450;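 active = compounds whose dose series gives a full or clear partial fitted curve of increased nuclear translocation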; also: potency is read from the fitted curve at half-maximal effect). As to conditions: U2OS GR-GFP nuclear translocation, laser cytometry, 2 h.
Glucocorticoid receptor (Homo sapiens), sequence (P04150 whole entry, looked up, the tested form may be a part): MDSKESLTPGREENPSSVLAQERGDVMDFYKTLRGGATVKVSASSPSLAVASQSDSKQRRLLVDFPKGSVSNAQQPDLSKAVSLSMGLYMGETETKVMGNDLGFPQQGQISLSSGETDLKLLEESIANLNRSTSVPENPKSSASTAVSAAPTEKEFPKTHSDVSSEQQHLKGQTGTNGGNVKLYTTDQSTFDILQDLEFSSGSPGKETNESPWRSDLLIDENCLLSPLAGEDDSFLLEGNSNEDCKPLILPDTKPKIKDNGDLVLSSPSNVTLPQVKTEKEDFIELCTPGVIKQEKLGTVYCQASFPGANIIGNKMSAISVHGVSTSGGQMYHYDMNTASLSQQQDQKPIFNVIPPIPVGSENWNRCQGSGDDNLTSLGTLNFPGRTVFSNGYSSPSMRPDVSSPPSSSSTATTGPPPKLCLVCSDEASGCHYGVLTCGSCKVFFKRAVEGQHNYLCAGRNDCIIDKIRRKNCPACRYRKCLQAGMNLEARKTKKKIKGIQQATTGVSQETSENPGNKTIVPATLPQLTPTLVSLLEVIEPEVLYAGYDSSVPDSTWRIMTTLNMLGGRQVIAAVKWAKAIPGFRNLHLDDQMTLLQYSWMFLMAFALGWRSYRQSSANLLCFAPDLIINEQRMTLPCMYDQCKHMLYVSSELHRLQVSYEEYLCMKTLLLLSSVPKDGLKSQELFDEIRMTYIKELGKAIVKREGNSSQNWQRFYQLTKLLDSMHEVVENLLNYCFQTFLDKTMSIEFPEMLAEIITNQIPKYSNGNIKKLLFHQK
For experiment [17], the target named is Cytochrome P450 3A4 (Homo sapiens) (UniProt P08684). In words: qHTS Assay for Activators of Cytochrome P450 3A4 (AID 885; active = well fitted curve in the direction sought with a large enough effect; an effect the other way counts as inactive or inconclusive; also: nearly all actives have a fitted effect of over 65% in size). As to conditions: recombinant CYP3A4, Luciferin-PPXE luminescence, 60 min; series mostly up to 57.1 µM. An outline of the steps: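 Using 20nM recombinant human CYP3A4 in potassium phosphate (200mM), substrate Luciferin-PPXE at 25uM, luminescent luciferin detection followed a 60-min RT NADPH reaction; data scaled to 57 uM ketoconazole.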

Cytochrome P450 1A2 (Homo sapiens), sequence (P05177 whole entry, looked up): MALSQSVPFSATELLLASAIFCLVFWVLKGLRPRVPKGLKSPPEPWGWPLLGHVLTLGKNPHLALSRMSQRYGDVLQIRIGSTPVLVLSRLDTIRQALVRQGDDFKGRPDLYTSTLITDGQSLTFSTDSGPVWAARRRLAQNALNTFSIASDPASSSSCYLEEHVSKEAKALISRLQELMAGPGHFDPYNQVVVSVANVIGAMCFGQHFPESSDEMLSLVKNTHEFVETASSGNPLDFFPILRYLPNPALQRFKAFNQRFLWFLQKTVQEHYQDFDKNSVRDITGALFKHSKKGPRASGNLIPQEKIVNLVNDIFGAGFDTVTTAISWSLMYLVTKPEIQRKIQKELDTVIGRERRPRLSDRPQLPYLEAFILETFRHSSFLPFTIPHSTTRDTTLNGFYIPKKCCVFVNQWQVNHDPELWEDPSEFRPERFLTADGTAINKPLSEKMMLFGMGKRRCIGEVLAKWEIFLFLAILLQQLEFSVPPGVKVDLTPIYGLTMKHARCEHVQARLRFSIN
Lysosomal acid glucosylceramidase (Homo sapiens), sequence (P04062 whole entry, looked up): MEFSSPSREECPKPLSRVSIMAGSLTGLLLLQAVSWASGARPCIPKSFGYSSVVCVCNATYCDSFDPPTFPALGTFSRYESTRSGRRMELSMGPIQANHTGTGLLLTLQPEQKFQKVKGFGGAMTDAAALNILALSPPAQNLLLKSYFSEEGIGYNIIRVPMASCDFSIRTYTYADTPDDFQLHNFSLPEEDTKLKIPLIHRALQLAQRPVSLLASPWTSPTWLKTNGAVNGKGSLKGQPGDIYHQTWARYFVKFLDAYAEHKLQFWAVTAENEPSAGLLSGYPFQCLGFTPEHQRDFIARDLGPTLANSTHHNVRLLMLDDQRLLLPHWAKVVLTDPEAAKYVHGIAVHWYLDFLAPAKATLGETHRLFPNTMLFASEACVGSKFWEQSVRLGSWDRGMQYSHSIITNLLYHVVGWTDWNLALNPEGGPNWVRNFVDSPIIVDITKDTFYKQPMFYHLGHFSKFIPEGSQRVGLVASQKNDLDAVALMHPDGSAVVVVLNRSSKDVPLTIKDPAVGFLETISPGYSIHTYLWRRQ
Ubiquitin carboxyl-terminal hydrolase 1 (Homo sapiens), sequence (O94782 whole entry, looked up): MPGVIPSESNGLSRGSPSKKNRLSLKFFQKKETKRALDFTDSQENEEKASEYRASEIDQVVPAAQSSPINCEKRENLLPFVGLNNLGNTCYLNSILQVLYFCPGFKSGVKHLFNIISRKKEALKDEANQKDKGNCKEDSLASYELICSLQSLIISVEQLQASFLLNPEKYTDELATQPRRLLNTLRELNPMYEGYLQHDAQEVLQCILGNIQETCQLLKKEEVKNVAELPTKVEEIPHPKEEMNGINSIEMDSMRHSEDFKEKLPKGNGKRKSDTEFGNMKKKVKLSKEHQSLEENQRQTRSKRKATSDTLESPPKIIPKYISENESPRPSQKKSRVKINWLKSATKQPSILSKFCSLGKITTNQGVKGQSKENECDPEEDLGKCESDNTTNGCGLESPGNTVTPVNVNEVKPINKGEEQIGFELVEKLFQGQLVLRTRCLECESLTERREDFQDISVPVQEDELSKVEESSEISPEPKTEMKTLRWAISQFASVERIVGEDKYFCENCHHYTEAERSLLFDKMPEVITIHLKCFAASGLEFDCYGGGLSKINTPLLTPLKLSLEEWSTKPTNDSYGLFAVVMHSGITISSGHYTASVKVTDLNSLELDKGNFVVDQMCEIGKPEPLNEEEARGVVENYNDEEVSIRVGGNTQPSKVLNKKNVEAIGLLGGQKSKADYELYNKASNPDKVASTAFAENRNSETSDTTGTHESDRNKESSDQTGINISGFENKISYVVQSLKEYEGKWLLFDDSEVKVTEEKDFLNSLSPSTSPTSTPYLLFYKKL

In the case of `COCC(=O)N1CCC2(CC1)CN(Cc1ccccc1OC)C2`, the results for the Potency in experiment [1] and in experiment [6] were over 11.4 µM and over 46 µM, respectively. The activity change, negative = inhibition in [2] was -2.68%; in experiment [4], 9.66%. The Potency result in [3], in experiment [7] and in [8] was “inactive” each time. Also, the activity, negative = inhibition in [5] was 14.6%. Further, the result in experiment [9] was inactive.

As for `Cn1cccc1C(=O)N1CCC2(CCCN(c3ncccn3)C2)CC1`, the Potency in experiment [1] was over 11.4 µM; in experiment [6] it was over 46 µM. The values for the activity change, negative = inhibition in [2] and in [4] were 7.97% and 2.93%, respectively. For the same compound, the Potency entry in experiment [3], in [7], in experiment [8], in experiment [10], in [11] and in [12] was “inactive” throughout. The activity, negative = inhibition in experiment [5] is -5.18%. The result in experiment [9] was inactive.

As to `COc1ccc(NC(=O)N2CCC3(CC2)CCN(C(=O)c2cccn2C)CC3)cc1`, the Potency was over 11.4 µM in experiment [1] and over 46 µM in experiment [6]. Also, the activity change, negative = inhibition was -7.7% in experiment [2] and -0.784% in [4]. The Potency result in experiment [3], in [7], in [8] and in experiment [13] was “inactive” in each case. Besides, the activity, negative = inhibition in experiment [5] was 2.55%. Also, the outcome in [9] was inactive.

`CN(Cc1ccco1)c1ccnc(-c2ccoc2)n1`: the Potency in experiment [1] was over 11.4 µM; in experiment [3] it was 12.6 µM (active); in experiment [6], over 46 µM. In addition, the values for the activity change, negative = inhibition in [2] and in [4] were 12% and -2.04%, respectively. Also, the activity, negative = inhibition in experiment [5] is -14.2%. Further, the Potency result in [7], in experiment [8], in experiment [14] and in experiment [15] was “inactive” each time. In addition, in experiment [9], the outcome was inactive.

`O=C(c1cnccn1)N1CCC2(CCCN(c3ccc(-c4ccccc4)cc3)C2)CC1`: the Potency in experiment [1] is over 11.4 µM; in [3], 25.1 µM (active); in experiment [6], over 46 µM. For the same compound, the activity change, negative = inhibition was -27.9% in experiment [2] and -14.8% in [4]. In addition, the activity, negative = inhibition in experiment [5] was 8.97%. Also, the Potency entry in experiment [7] and in experiment [8] was “inactive” in each case. Besides, in experiment [9], the result was inactive.

`CS(=O)(=O)N1CCC2(CC1)CN(c1ccc(-c3ccccc3)cc1)C2`: the Potency is over 11.4 µM in [1] and over 46 µM in experiment [6]. Also, the activity change, negative = inhibition was -8.52% in experiment [2] and -6.69% in experiment [4]. Besides, the Potency result in [3], in [7], in experiment [8], in [10] and in [12] was “inactive” throughout. The activity, negative = inhibition in [5] is -25.1%. The outcome in [9] was inactive.

In the case of `O=C(c1csnn1)N1CCC2(CCN(Cc3nccs3)CC2)CC1`, the Potency in experiment [1] was over 11.4 µM; in [6] it was over 46 µM. In addition, the activity change, negative = inhibition was -7.97% in [2] and -13.7% in [4]. The Potency entry in [3], in [7] and in experiment [8] was “inactive” throughout. For the same compound, the activity, negative = inhibition in experiment [5] is -2.3%. Besides, in experiment [9], the outcome was inactive.

Regarding `O=C(c1cnccn1)N1CCC2(CC1)CN(Cc1nccs1)C2`, the Potency in [1] is over 11.4 µM; in [6], over 46 µM. The activity change, negative = inhibition in experiment [2] is -5.34%; in [4] it was -5.05%. Moreover, the Potency entry in experiment [3], in experiment [7] and in experiment [8] was “inactive” each time. Also, in [5], the activity, negative = inhibition is -2.27%. Besides, the outcome in [9] was inactive.

`Cn1c(=O)c(-c2ccc(F)cc2)nc2cncnc21`: the Potency in experiment [1] was over 11.4 µM; in experiment [3], 0.158 µM (active); in experiment [16] it was over 9.22 µM. The activity change, negative = inhibition in experiment [2] is -16.1%; in experiment [4], -1.33%. Besides, the activity, negative = inhibition in [5] is -0.562%. The Potency result in experiment [7], in [8] and in experiment [17] was “inactive” each time. In experiment [9], the result was inactive.
